The entries come from a sample that favours hits as a whole.
MgrA-DNA mod: S. aureus MgrA activity modulators, primary screen, biochemical, S. aureus Newman, fluorescence polarization; inhibition, % (test concentration not listed); hit rate 0.13% among 84,000; MgrA-DNA binding; in the data active = inhibition above about 30%, passing the limit was not always enough;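 note: 0% = protein plus DNA without compound and 100% = DNA alone without protein; higher means less MgrA bound to DNA so lower polarization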
* hit, by the source's call.

SMILES	MgrA-DNA mod
CN1C(=O)/C(=C/c2ccc(I)o2)C(=O)NC1=S	98*
O=[N+]([O-])/C=C/c1cccc([N+](=O)[O-])c1	1
O=C1NC(=S)N(c2ccc(Br)cc2)C(=O)/C1=C\c1ccc(-c2ccccc2C(=O)O)o1	16
C=CCN1C(=O)/C(=C/c2ccco2)C(=O)NC1=S	38
Cc1ccc(NC(=O)N(C)C)cc1Cl	0
CN(C)C(=O)Oc1cc(=O)oc2ccccc12	0
C1CCC(OCC2CCCN3CCCCC23)CC1 (stereo not drawn)	1
CCC12CN3CN(C1)CC(CC)(C3)C2O (stereo not drawn)	16
CCC1(CC)C(=O)NC(=S)N(C)C1=O	1
CC[n+]1c(-c2ccccc2)c2cc(N)ccc2c2ccc(N)cc21	58*

Source: PubChem BioAssay (ICCB-Longwood Screening Facility, Harvard Medical School)
